# Measurements taken from the supplement of paper PMC8253809.
# How the values were obtained:
# Test in all cases: growth inhibition (% activity, log2 RLU normalised to DMSO / staurosporine); higher = more growth inhibition
# Settings in all cases: 33 µM
# DIPGX29 = system: DIPGX29 (H3.3 K27M diffuse intrinsic pontine glioma line)
# How it was run: (§1)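 The growth-inhibition value is the median over replicates. pHGG cell lines and H9-derived neural stem cells on Geltrex-coated 384-well plates received approved drugs by pin tool at a single final concentration of about 33 μM, in triplicate, for 7 days at 37 °C, 5% CO2. CellTiter-Glo luminescence was log2-transformed and normalised per plate to % activity between solvent and positive control wells.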
# DIPGX37 = system: DIPGX37 (H3.3 K27M diffuse intrinsic pontine glioma line)
# How it was run: as §1
# DIPGX7 = system: DIPGX7 (H3.3 K27M diffuse intrinsic pontine glioma line)
# How it was run: as §1
# DIPGX9 = system: DIPGX9 (diffuse intrinsic pontine glioma line)
# How it was run: as §1
# HGGX39 = system: HGGX39 (paediatric high-grade glioma line)
# How it was run: as §1
# HGGX6 = system: HGGX6 (H3.3 G34R paediatric high-grade glioma line)
# How it was run: as §1
# HNSC = system: HNSC
# How it was run: as §1
# SUDIPGIV = system: SUDIPGIV (diffuse intrinsic pontine glioma line)
# How it was run: as §1
# SUDIPGVI = system: SUDIPGVI (diffuse intrinsic pontine glioma line)
# How it was run: as §1
# SUDIPGXIII = system: SUDIPGXIII (diffuse intrinsic pontine glioma line)
# How it was run: as §1
compound,measurement,setting,value
CNCC[C@@H](Oc1ccccc1C)c1ccccc1,growth inhibition,DIPGX29,1.02%
same,growth inhibition,DIPGX37,2.33%
same,growth inhibition,DIPGX7,2.36%
same,growth inhibition,DIPGX9,0.537%
same,growth inhibition,HGGX39,2.58%
same,growth inhibition,HGGX6,-1.18%
same,growth inhibition,HNSC,8.5%
same,growth inhibition,SUDIPGIV,3.36%
same,growth inhibition,SUDIPGVI,4.57%
same,growth inhibition,SUDIPGXIII,1.41%
N#CC[C@H](C1CCCC1)n1cc(-c2ncnc3[nH]ccc23)cn1,growth inhibition,DIPGX29,-0.711%
same,growth inhibition,DIPGX37,-0.293%
same,growth inhibition,DIPGX7,0.591%
same,growth inhibition,DIPGX9,-1.04%
same,growth inhibition,HGGX39,1.2%
same,growth inhibition,HGGX6,-0.228%
same,growth inhibition,HNSC,-3.15%
same,growth inhibition,SUDIPGIV,-1.09%
same,growth inhibition,SUDIPGVI,1.18%
same,growth inhibition,SUDIPGXIII,-0.858%
CCCCC1C(=O)N(c2ccccc2)N(c2ccccc2)C1=O,growth inhibition,DIPGX29,-0.206%
same,growth inhibition,DIPGX37,-1.51%
same,growth inhibition,DIPGX7,-0.44%
same,growth inhibition,DIPGX9,-1.82%
same,growth inhibition,HGGX39,-1.47%
same,growth inhibition,HGGX6,-2.46%
same,growth inhibition,HNSC,0.0851%
same,growth inhibition,SUDIPGIV,-3.3%
same,growth inhibition,SUDIPGVI,-4.73%
same,growth inhibition,SUDIPGXIII,-0.592%
CN1CCN(c2cc3c(cc2F)c(=O)c(C(=O)O)cn3-c2ccc(F)cc2)CC1,growth inhibition,DIPGX29,0.274%
same,growth inhibition,DIPGX37,1.39%
same,growth inhibition,DIPGX7,0.237%
same,growth inhibition,DIPGX9,1.68%
same,growth inhibition,HGGX39,1.58%
same,growth inhibition,HGGX6,-0.335%
same,growth inhibition,HNSC,4.83%
same,growth inhibition,SUDIPGIV,0.444%
same,growth inhibition,SUDIPGVI,1.63%
same,growth inhibition,SUDIPGXIII,0.0917%
CCn1cc(C(=O)O)c(=O)c2cnc(N3CCCC3)nc21,growth inhibition,DIPGX29,-2.15%
same,growth inhibition,DIPGX37,-2.01%
same,growth inhibition,DIPGX7,-0.632%
same,growth inhibition,DIPGX9,-0.749%
same,growth inhibition,HGGX39,-1.43%
same,growth inhibition,HGGX6,0.0128%
same,growth inhibition,HNSC,-2.86%
same,growth inhibition,SUDIPGIV,-0.463%
same,growth inhibition,SUDIPGVI,-0.722%
same,growth inhibition,SUDIPGXIII,-2.7%
[O-]n1ccccc1=S.[O-]n1ccccc1=S.[Zn+2],growth inhibition,DIPGX29,61.5%
same,growth inhibition,DIPGX37,60.4%
same,growth inhibition,DIPGX7,56.6%
same,growth inhibition,DIPGX9,56.4%
same,growth inhibition,HGGX39,20.2%
same,growth inhibition,HGGX6,59.7%
same,growth inhibition,HNSC,58.4%
same,growth inhibition,SUDIPGIV,48.4%
same,growth inhibition,SUDIPGVI,59.2%
same,growth inhibition,SUDIPGXIII,59.7%
CC(c1cc2ccccc2s1)N(O)C(N)=O (stereo not given),growth inhibition,DIPGX29,0.492%
same,growth inhibition,DIPGX37,-0.829%
same,growth inhibition,DIPGX7,0.715%
same,growth inhibition,DIPGX9,-0.313%
same,growth inhibition,HGGX39,-0.313%
same,growth inhibition,HGGX6,-1.42%
same,growth inhibition,HNSC,-0.145%
same,growth inhibition,SUDIPGIV,-2.98%
same,growth inhibition,SUDIPGVI,-1.81%
same,growth inhibition,SUDIPGXIII,0.685%
CC(=O)Oc1cc(C(F)(F)F)ccc1C(=O)O,growth inhibition,DIPGX29,-1.87%
same,growth inhibition,DIPGX37,-1.02%
same,growth inhibition,DIPGX7,-1.55%
same,growth inhibition,DIPGX9,-0.552%
same,growth inhibition,HGGX39,-0.882%
same,growth inhibition,HGGX6,0.0377%
same,growth inhibition,HNSC,-4.31%
same,growth inhibition,SUDIPGIV,-2.59%
same,growth inhibition,SUDIPGVI,-2.15%
same,growth inhibition,SUDIPGXIII,-2.75%
CC(NCCc1ccc(O)cc1)C(O)c1ccc(O)cc1 (stereo not given),growth inhibition,DIPGX29,-0.577%
same,growth inhibition,DIPGX37,-0.38%
same,growth inhibition,DIPGX7,-0.502%
same,growth inhibition,DIPGX9,1.19%
same,growth inhibition,HGGX39,1.54%
same,growth inhibition,HGGX6,-0.151%
same,growth inhibition,HNSC,-0.0915%
same,growth inhibition,SUDIPGIV,-0.121%
same,growth inhibition,SUDIPGVI,1.63%
same,growth inhibition,SUDIPGXIII,-1.5%
CC(C(=O)O)c1ccc2c(c1)[nH]c1ccc(Cl)cc12 (stereo not given),growth inhibition,DIPGX29,-0.444%
same,growth inhibition,DIPGX37,-0.934%
same,growth inhibition,DIPGX7,0.549%
same,growth inhibition,DIPGX9,-0.825%
same,growth inhibition,HGGX39,-0.747%
same,growth inhibition,HGGX6,0.65%
same,growth inhibition,HNSC,-2.15%
same,growth inhibition,SUDIPGIV,-2.81%
same,growth inhibition,SUDIPGVI,-0.161%
same,growth inhibition,SUDIPGXIII,-6.63%
COc1ccccc1OCC(O)COC(N)=O (stereo not given),growth inhibition,DIPGX29,-0.505%
same,growth inhibition,DIPGX37,1.65%
same,growth inhibition,DIPGX7,0.111%
same,growth inhibition,DIPGX9,0.273%
same,growth inhibition,HGGX39,0.0917%
same,growth inhibition,HGGX6,1%
same,growth inhibition,HNSC,-1.62%
same,growth inhibition,SUDIPGIV,-1%
same,growth inhibition,SUDIPGVI,0.561%
same,growth inhibition,SUDIPGXIII,-0.184%
CN(CCOc1ccc(NS(C)(=O)=O)cc1)CCc1ccc(NS(C)(=O)=O)cc1,growth inhibition,DIPGX29,-2.77%
same,growth inhibition,DIPGX37,-1.46%
same,growth inhibition,DIPGX7,0.833%
same,growth inhibition,DIPGX9,-2.46%
same,growth inhibition,HGGX39,-2.37%
same,growth inhibition,HGGX6,-1.41%
same,growth inhibition,HNSC,-6.33%
same,growth inhibition,SUDIPGIV,-2.75%
same,growth inhibition,SUDIPGVI,-13.8%
same,growth inhibition,SUDIPGXIII,0.844%
CCOC(=O)[C@H](CCc1ccccc1)N[C@@H](C)C(=O)N1[C@H](C(=O)O)C[C@@H]2CCC[C@@H]21,growth inhibition,DIPGX29,-3.8%
same,growth inhibition,DIPGX37,-1.96%
same,growth inhibition,DIPGX7,-1.64%
same,growth inhibition,DIPGX9,-2.68%
same,growth inhibition,HGGX39,-4.08%
same,growth inhibition,HGGX6,-5.1%
same,growth inhibition,HNSC,1.84%
same,growth inhibition,SUDIPGIV,-2.04%
same,growth inhibition,SUDIPGVI,-7.46%
same,growth inhibition,SUDIPGXIII,-2.12%
COCCCOc1cc(C[C@@H](C[C@H](N)[C@@H](O)C[C@H](C(=O)NCC(C)(C)C(N)=O)C(C)C)C(C)C)ccc1OC,growth inhibition,DIPGX29,2.63%
same,growth inhibition,DIPGX37,-0.699%
same,growth inhibition,DIPGX7,1.89%
same,growth inhibition,DIPGX9,6.01%
same,growth inhibition,HGGX39,3.87%
same,growth inhibition,HGGX6,1.44%
same,growth inhibition,HNSC,2.36%
same,growth inhibition,SUDIPGIV,-3.1%
same,growth inhibition,SUDIPGVI,2.75%
same,growth inhibition,SUDIPGXIII,0.132%
CCCCC(CC)CN=C(N)N=C(N)NCCCCCCNC(N)=NC(N)=NCC(CC)CCCC (stereo not given),growth inhibition,DIPGX29,57.1%
same,growth inhibition,DIPGX37,60.6%
same,growth inhibition,DIPGX7,58.2%
same,growth inhibition,DIPGX9,57.3%
same,growth inhibition,HGGX39,58.4%
same,growth inhibition,HGGX6,59.5%
same,growth inhibition,HNSC,67.8%
same,growth inhibition,SUDIPGIV,59.4%
same,growth inhibition,SUDIPGVI,60.2%
same,growth inhibition,SUDIPGXIII,69.8%
OCC(O)CN1CCN(c2ccccc2)CC1 (stereo not given),growth inhibition,DIPGX29,-2.77%
same,growth inhibition,DIPGX37,-0.131%
same,growth inhibition,DIPGX7,-2.09%
same,growth inhibition,DIPGX9,-1.86%
same,growth inhibition,HGGX39,-1.17%
same,growth inhibition,HGGX6,-1.7%
same,growth inhibition,HNSC,-3.11%
same,growth inhibition,SUDIPGIV,-1.45%
same,growth inhibition,SUDIPGVI,-3.65%
same,growth inhibition,SUDIPGXIII,-0.744%
COc1ccc([C@@H]2Sc3ccccc3N(CCN(C)C)C(=O)[C@@H]2OC(C)=O)cc1,growth inhibition,DIPGX29,-1.14%
same,growth inhibition,DIPGX37,-1.86%
same,growth inhibition,DIPGX7,0.795%
same,growth inhibition,DIPGX9,-0.923%
same,growth inhibition,HGGX39,-2.92%
same,growth inhibition,HGGX6,-0.0969%
same,growth inhibition,HNSC,-0.232%
same,growth inhibition,SUDIPGIV,-1.32%
same,growth inhibition,SUDIPGVI,-1.92%
same,growth inhibition,SUDIPGXIII,0.713%
CN(C)CCc1c[nH]c2ccc(CS(=O)(=O)N3CCCC3)cc12,growth inhibition,DIPGX29,1.96%
same,growth inhibition,DIPGX37,3.12%
same,growth inhibition,DIPGX7,1.45%
same,growth inhibition,DIPGX9,1.71%
same,growth inhibition,HGGX39,2.56%
same,growth inhibition,HGGX6,3.04%
same,growth inhibition,HNSC,1.98%
same,growth inhibition,SUDIPGIV,0.896%
same,growth inhibition,SUDIPGVI,3.66%
same,growth inhibition,SUDIPGXIII,-0.309%
O=C(C1CCCCC1)N1CC(=O)N2CCc3ccccc3C2C1 (stereo not given),growth inhibition,DIPGX29,0.382%
same,growth inhibition,DIPGX37,3.23%
same,growth inhibition,DIPGX7,1.04%
same,growth inhibition,DIPGX9,1.99%
same,growth inhibition,HGGX39,2.3%
same,growth inhibition,HGGX6,0.441%
same,growth inhibition,HNSC,3.24%
same,growth inhibition,SUDIPGIV,-1.19%
same,growth inhibition,SUDIPGVI,3.33%
same,growth inhibition,SUDIPGXIII,-0.635%
Cc1cccc(N(C)C(=S)Oc2ccc3ccccc3c2)c1,growth inhibition,DIPGX29,-3.14%
same,growth inhibition,DIPGX37,-1.11%
same,growth inhibition,DIPGX7,-2.16%
same,growth inhibition,DIPGX9,-2.01%
same,growth inhibition,HGGX39,-1.4%
same,growth inhibition,HGGX6,-3.78%
same,growth inhibition,HNSC,-3.49%
same,growth inhibition,SUDIPGIV,-3.02%
same,growth inhibition,SUDIPGVI,-3.26%
same,growth inhibition,SUDIPGXIII,0.248%
CCCC(=O)Nc1ccc(OCC(O)CNC(C)C)c(C(C)=O)c1 (stereo not given),growth inhibition,DIPGX29,-1.23%
same,growth inhibition,DIPGX37,-0.501%
same,growth inhibition,DIPGX7,-1.01%
same,growth inhibition,DIPGX9,-0.6%
same,growth inhibition,HGGX39,-0.175%
same,growth inhibition,HGGX6,0.315%
same,growth inhibition,HNSC,-4.5%
same,growth inhibition,SUDIPGIV,-0.848%
same,growth inhibition,SUDIPGVI,-2.3%
same,growth inhibition,SUDIPGXIII,-1.79%
